Active and inactive are the calls of the source.

A short description of assay [1]: optical density shifts of acrAB sulA E. coli – strain DRC41, OD650, 48 h, E. coli filamentation inducer project, primary screen (AID 1152).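 Also: E. coli MC1000 strain DRC41 lacking acrAB efflux pump and sulA.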 To be noted: higher = more signal, called active from +8 up or from −8 down.
A short description of assay [2]: probe aLefty1 binding on compound microarray – biochemical, small-molecule microarray, 635/667 nm fluorescence, primary screen (AID 1153).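 Also: score merges spot fluorescence with signal-to-noise ratio from the scanned slide images.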 To be noted: higher = more signal.
Assay [3] in a line: plasmodial surface anion channel blockers, osmotic lysis – cell-based, P. falciparum Indochina, OD700, 1 h, primary screen (AID 1154). To be noted: P. falciparum Indochina infected RBC osmotic lysis, higher = more signal, called active from +8 up or from −8 down.
Assay [4] is described as follows: plasmodial surface anion channel blockers, osmotic lysis – cell-based, P. falciparum Indochina, OD700, 2 h, primary screen (AID 1155).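 Also: lysis reports solute entry through the parasite surface anion channel PSAC.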 To be noted: P. falciparum Indochina infected erythrocytes, higher = more signal, called active from +8 up or from −8 down.
Assay [5] can be described thus: changes in parasitized red cell lysis, either direction – P. falciparum Indochina, OD700, 3 h, PSAC antagonist project, primary screen (AID 1156). Conditions: P. falciparum-infected erythrocytes, osmotic lysis, higher = more signal, called active from +8 up or from −8 down.
Assay [6] is described as follows: plasmodial surface anion channel blockers, osmotic lysis – cell-based, P. falciparum Indochina, OD700, 18 h, primary screen (AID 1157). Conditions: P. falciparum Indochina infected erythrocytes, osmotic lysis OD700, 18 h; higher = more signal, called active from +8 up or from −8 down.
A short description of assay [7]: S6 kinase pathway phospho-S6 level changes – cell-based, A549, cytoblot, luminescence, serum-stimulated, primary screen (AID 1158).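 Also: serum-stimulated A549 lung adenocarcinoma cells; signal is phosphorylated S6 detected by cytoblot immunostaining with HRP secondary.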 To be noted: 5 h, higher = more signal.
Assay [8] has as its target NADPH oxidase 2 (Homo sapiens) (UniProt P04839). Briefly: compounds shifting NOX2 Amplex Red fluorescence – cell-based, HEK293-NOX2, PMA-stimulated, NOX inhibitor project, primary screen (AID 1159). Also: test concentration not given here. Conditions: 45 min, higher = more signal, called active from +8 up or from −8 down.
The target of assay [9] is NADPH oxidase 4 (Homo sapiens) (UniProt Q9NPH5). The assay is described as follows: compounds shifting NOX4 Amplex Red fluorescence – cell-based, HEK293-NOX4, tetracycline-induced, NOX inhibitor project, primary screen (AID 1160). Conditions: HEK293-NOX4, Amplex Red H2O2 fluorescence, 45 min; higher = more signal, called active from +8 up or from −8 down.
In assay [10] the target is NADPH oxidase 5 (Homo sapiens) (UniProt Q96PH1). The assay is described as follows: compounds shifting NOX5 Amplex Red fluorescence – cell-based, HEK293-NOX5, NOX inhibitor project, primary screen (AID 1161). To be noted: HEK293-NOX5, ionomycin, 45 min, higher = more signal.
Sequence of NADPH oxidase 5 (Homo sapiens) (Q96PH1 whole entry, looked up): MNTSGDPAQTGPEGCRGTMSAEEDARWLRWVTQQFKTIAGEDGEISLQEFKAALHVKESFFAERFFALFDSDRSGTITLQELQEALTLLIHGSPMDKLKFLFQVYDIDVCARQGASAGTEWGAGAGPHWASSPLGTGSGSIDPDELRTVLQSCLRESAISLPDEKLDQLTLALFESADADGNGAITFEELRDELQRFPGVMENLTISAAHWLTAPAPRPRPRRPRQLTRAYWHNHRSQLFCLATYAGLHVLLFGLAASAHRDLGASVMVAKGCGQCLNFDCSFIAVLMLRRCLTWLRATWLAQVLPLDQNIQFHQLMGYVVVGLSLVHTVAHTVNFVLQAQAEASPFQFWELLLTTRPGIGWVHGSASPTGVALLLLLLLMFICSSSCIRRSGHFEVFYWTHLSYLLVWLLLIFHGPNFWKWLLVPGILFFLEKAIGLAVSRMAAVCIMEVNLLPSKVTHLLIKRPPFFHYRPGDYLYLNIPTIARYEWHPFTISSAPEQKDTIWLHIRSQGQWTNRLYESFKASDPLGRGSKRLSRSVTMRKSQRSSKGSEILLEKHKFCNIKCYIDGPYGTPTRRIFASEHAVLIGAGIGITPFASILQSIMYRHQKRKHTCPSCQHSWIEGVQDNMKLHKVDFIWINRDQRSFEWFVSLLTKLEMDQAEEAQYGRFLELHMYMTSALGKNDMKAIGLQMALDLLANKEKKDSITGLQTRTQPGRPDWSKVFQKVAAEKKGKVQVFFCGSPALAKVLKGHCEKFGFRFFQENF

Sequence of NADPH oxidase 2 (Homo sapiens) (P04839 whole entry, looked up): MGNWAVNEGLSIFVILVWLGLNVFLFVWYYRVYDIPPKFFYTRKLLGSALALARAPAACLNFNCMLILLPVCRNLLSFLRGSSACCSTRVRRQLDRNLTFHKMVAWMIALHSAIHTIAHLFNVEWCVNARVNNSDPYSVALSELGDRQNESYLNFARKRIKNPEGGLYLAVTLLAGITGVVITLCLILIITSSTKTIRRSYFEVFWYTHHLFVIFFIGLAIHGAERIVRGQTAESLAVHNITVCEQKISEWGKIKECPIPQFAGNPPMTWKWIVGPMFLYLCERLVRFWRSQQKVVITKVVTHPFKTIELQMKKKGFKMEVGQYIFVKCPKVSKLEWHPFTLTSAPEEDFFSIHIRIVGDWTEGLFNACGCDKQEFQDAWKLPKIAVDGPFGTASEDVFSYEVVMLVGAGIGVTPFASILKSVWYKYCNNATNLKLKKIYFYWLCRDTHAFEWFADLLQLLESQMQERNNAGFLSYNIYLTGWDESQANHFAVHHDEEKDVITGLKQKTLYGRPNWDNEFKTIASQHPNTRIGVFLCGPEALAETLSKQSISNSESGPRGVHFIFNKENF
Sequence of NADPH oxidase 4 (Homo sapiens) (Q9NPH5 whole entry, looked up): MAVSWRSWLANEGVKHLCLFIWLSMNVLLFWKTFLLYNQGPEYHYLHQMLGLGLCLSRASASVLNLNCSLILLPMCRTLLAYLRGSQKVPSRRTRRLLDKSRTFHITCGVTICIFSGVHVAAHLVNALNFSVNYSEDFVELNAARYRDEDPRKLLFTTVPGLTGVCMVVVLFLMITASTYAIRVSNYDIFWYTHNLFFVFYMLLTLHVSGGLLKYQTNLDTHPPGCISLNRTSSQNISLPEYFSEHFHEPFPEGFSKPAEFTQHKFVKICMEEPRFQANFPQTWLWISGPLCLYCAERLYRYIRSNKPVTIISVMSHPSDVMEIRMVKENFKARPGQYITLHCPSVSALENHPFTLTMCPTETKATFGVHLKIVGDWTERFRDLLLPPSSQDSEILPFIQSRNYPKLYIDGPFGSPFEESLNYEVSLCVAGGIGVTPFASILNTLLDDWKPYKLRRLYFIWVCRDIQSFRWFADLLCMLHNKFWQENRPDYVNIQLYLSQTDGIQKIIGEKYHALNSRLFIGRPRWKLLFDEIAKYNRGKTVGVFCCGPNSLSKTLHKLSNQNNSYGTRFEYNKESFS

Turning to `[N-]=[N+]=Nc1ccccc1[C@H]1OC(c2ccc(OCCCO)cc2)=N[C@@]1(CCS(=O)(=O)c1ccccc1)C(=O)O`, the z-score in assay [1] was 0.671 (inactive); in assay [3] it was 31.2 (active); in [4] it was 24.9 (active); in assay [5] it was 1.32 (inactive); in [6], 4.75 (inactive); in assay [7], -0.351. Besides, the z-score in assay [8] is -2.11 (inactive); in assay [9] it was 0.851 (inactive); in assay [10], -0.73. This molecule also displayed a composite z-score in [2] of 0.373.
In the case of `O=C1O[C@H](c2ccccc2)[C@H](c2ccccc2)N2[C@H]1[C@@H](C(=O)N1CCN(c3ncccn3)CC1)[C@]1(C(=O)Nc3ccccc31)[C@H]2c1ccc(OCCO)cc1`, the z-score is 2.64 (inactive) in assay [1]; 7.83 (inactive) in [3]; 0.395 (inactive) in assay [4]; 0.81 (inactive) in [5]; -1.32 (inactive) in assay [6]; 2.11 in [7]. Further, the z-score in assay [8] was 0.192 (inactive); in assay [9], -1.33 (inactive); in [10] it was -2.84. The composite z-score in assay [2] was -0.0221.
For `Cc1ccccc1C(O)C1C=CC2C(=O)N(C)C(=O)C2N1N1CCCCC1` (stereo not given), the z-score in assay [1] was -1.52 (inactive); in assay [3], 0.234 (inactive); in assay [4], 0.479 (inactive); in assay [5] it was 0.126 (inactive); in assay [6], 1.02 (inactive); in [7], -0.467. The z-score in [8] is -0.182 (inactive); in [9] it was 0.0457 (inactive); in assay [10], -1.46. In assay [2], the composite z-score was found to be 0.563.
Regarding `COCCCNC(=O)[C@@]1(c2ccc([N+](=O)[O-])cc2)CC(=O)N(CC23CC4CC(CC(C4)C2)C3)[C@@H]1c1ccc(CO)cc1`, the z-score in assay [1] was 0.697 (inactive); in assay [3] it was 4.55 (inactive); in assay [4], 0.958 (inactive); in assay [5], 1.47 (inactive); in [6], 0.888 (inactive); in [7], 0.0694. Further, the z-score was -0.237 (inactive) in assay [8], -1.44 (inactive) in [9] and -1.74 in [10]. Moreover, the composite z-score in [2] was 0.616.
In the case of `CC(=O)NCCCC[C@@H]1NC(=O)[C@@H]2C[C@H](C(=O)NCCCCCCNC(=O)CS)[C@H](c3ccc(O)cc3)N2C1=O`, the z-score in [1] is -0.644 (inactive); in assay [3], 3.73 (inactive); in [4] it was 0.2 (inactive); in [5], -1.8 (inactive); in assay [6] it was 0.0805 (inactive); in assay [7] it was -0.0593. The z-score in assay [8] was 0.897 (inactive); in assay [9], -0.173 (inactive); in [10], -0.697. Besides, the composite z-score in assay [2] amounted to 0.0494.
With `O=C/C=C/c1ccc(Cl)cc1`, the z-score is 0.73 (inactive) in assay [1]; -0.406 (inactive) in assay [3]; -2.04 (inactive) in [4]; -0.316 (inactive) in assay [5]; -2.54 (inactive) in assay [6]; 0.617 in assay [7]. Further, the z-score is -0.506 (inactive) in assay [8], -0.869 (inactive) in [9] and 1.44 in assay [10]. In assay [2], this molecule yielded a composite z-score of -0.0885.
Consider `C=CCN1C(=O)[C@]2(O[C@H](CCO)[C@@H]([Si](C)(C)c3ccc(OC)cc3)[C@@H]2C)c2cc(NC(=O)[C@H](C)O)ccc21`, for which the z-score in [1] was -0.589 (inactive); in [3], 9.01 (active); in assay [4], 2.65 (inactive); in assay [5], -0.212 (inactive); in assay [6], 1.43 (inactive); in assay [7], 1.23. Also, the z-score in assay [8] was 0.911 (inactive); in [9], 1.26 (inactive); in [10], 0.375. In assay [2], this molecule yielded a composite z-score of 0.174.
For `COc1ccc(CCNC(=O)[C@@]2(c3ccc([N+](=O)[O-])cc3)CC(=O)N(CC34CC5CC(CC(C5)C3)C4)[C@@H]2c2ccc(CO)cc2)cc1`, the z-score is 0.0305 (inactive) in assay [1]; 4.6 (inactive) in assay [3]; 0.522 (inactive) in assay [4]; 3.14 (inactive) in assay [5]; -0.24 (inactive) in [6]; 2 in [7]. The z-score in [8] is -0.956 (inactive); in assay [9], -4.54 (inactive); in assay [10] it was -3.97. In assay [2], this molecule came in with a composite z-score of 0.155.
Regarding `O=C1O[C@H](c2ccccc2)[C@H](c2ccccc2)N2[C@H]1[C@@H](C(=O)NC[C@H](O)c1ccccc1)[C@]1(C(=O)Nc3ccc(C#CCCO)cc31)[C@H]2c1ccc(O)cc1`, the z-score in assay [1] is 0.39 (inactive); in assay [3], 0.211 (inactive); in assay [4], -0.709 (inactive); in assay [5] it was -0.317 (inactive); in assay [6], -1.23 (inactive); in assay [7], 1.21. The values for the z-score in [8], in assay [9] and in assay [10] were -0.687 (inactive), 0.0169 (inactive) and -3.93, respectively. This molecule registered a composite z-score in assay [2] of -0.293.
On to `COCCOC(=O)N1C(=O)[C@@]2(c3cc(C#CCCO)ccc31)[C@H](c1ccc(O)cc1)N1[C@H](c3ccccc3)[C@H](c3ccccc3)OC(=O)[C@H]1[C@@H]2C(N)=O`, for which the z-score in [1] was -0.595 (inactive); in [3], 6.55 (inactive); in assay [4], 1.15 (inactive); in assay [5], 0.152 (inactive); in assay [6], 0.311 (inactive); in assay [7], -0.218. The results for the z-score in assay [8], in assay [9] and in [10] were 0.712 (inactive), -0.952 (inactive) and 0.23, respectively. For the same molecule, in assay [2], the composite z-score was 0.501.
As for `COC(=O)c1ccc(C(O)C2C=CC3C(=O)N(C)C(=O)C3N2NC(=O)OC(C)(C)C)o1` (stereo not given), the z-score in assay [1] is -1.31 (inactive); in [3], 0.146 (inactive); in assay [4], 0.52 (inactive); in assay [5] it was -0.46 (inactive); in assay [6], 0.533 (inactive); in [7], -0.785. In addition, the values for the z-score in [8], in assay [9] and in [10] were -0.786 (inactive), -0.929 (inactive) and 0.396, respectively. In [2], this molecule returned a composite z-score of 0.0622.

(Values after PubChem BioAssay.)
